Data published in the antibiotic and cytotoxicity screens of Wong et al. (2023).
The campaign covered roughly 39,000 compounds. About 3,300 (8.5%) were called active. The sample as a whole holds a higher share of actives than the screen did.

The compounds below were run on HepG2 (assay: cytotoxicity call (relative viability < 0.9)). Details: 10 µM.

Compound | cytotoxicity call
FC(F)(F)Oc1ccccc1 | inactive
C[C@H](CO)N1C[C@H](C)[C@@H](CN(C)Cc2ccc3c(c2)OCO3)Oc2ccc(NC(=O)Cn3cnnn3)cc2C1=O | inactive
CC(=O)Oc1cccc(O)c1 | inactive
CC(=O)c1ccc(O)c(C(N)=O)c1 | inactive
C[C@@H]1CN([C@@H](C)CO)C(=O)c2cc(NC(=O)Nc3cccc4ccccc34)ccc2O[C@@H]1CN(C)Cc1ccc(-c2ccccc2)cc1 | inactive
C[C@@H]1CCCCO[C@@H](CN(C)Cc2ccc(C(=O)O)cc2)[C@@H](C)CN([C@@H](C)CO)C(=O)c2cc(NC(=O)Nc3cccc4ccccc34)ccc2O1 | inactive
CO[C@@H]1CN(C)C(=O)c2cc(NC(=O)c3cc(C)on3)ccc2OC[C@@H](C)N(S(=O)(=O)c2ccccc2)C[C@H]1C | inactive
O=C1OC2(c3ccccc31)c1cc(I)c(O)c(I)c1Oc1c2cc(I)c(O)c1I | active
COc1ccc([Si](C)(C)[C@H]2[C@H](CC(=O)N3CCC[C@H]3CO)O[C@@]3(C(=O)N(Cc4cccc(N5C(=O)COc6ccccc65)c4)c4ccccc43)[C@@H]2C)cc1 | inactive
C[C@@H]1CN([C@H](C)CO)S(=O)(=O)c2ccc(C#Cc3ccncc3)cc2O[C@@H]1CN(C)C(=O)C1CCOCC1 | active
Cn1nnnc1SCC(=O)NC(C)(C)C | inactive
CC(C)N(CCCNC(=O)Nc1ccc(C(C)(C)C)cc1)C[C@H]1O[C@@H](n2cnc3c(N)ncnc32)[C@@H](O)[C@H]1O | inactive
Cn1c(=O)c2c(ncn2C[C@@H](O)CO)n(C)c1=O | inactive
O=C(CCCCCNC(=O)OCc1ccc(CO[C@@H]2C[C@H](c3csc4ccccc34)C=C(C(=O)N3CCN(Cc4ccccc4)CC3)O2)cc1)NO | inactive
Cc1noc(C)c1S(=O)(=O)Nc1ccc2c(c1)C(=O)N([C@H](C)CO)C[C@H](C)[C@H](CN(C)C(=O)Nc1cccc3ccccc13)OCCCC[C@@H](C)O2 | inactive
C[C@@H]1CN([C@H](C)CO)C(=O)c2cc(NC(=O)Nc3ccc(C(F)(F)F)cc3)ccc2O[C@@H]1CN(C)Cc1ccc(-c2ccccc2)cc1 | active
COc1ccc([C@@H]([C@H](Cc2ccccc2)OC(C)=O)N2C[C@@H](OC(C)=O)[C@@H]3[C@H]([C@@H]2Cc2ccccc2)N(C)O[C@H]3c2ccccc2)cc1 | inactive
COCC(=O)N(C)C[C@H]1Oc2cc(C#C[C@@H](C)O)ccc2S(=O)(=O)N([C@@H](C)CO)C[C@H]1C | inactive
C[C@@H]1CN([C@H](C)CO)C(=O)c2cc(C#CC3CCCC3)cnc2O[C@@H]1CN(C)S(=O)(=O)c1cccc(F)c1 | inactive
COc1ccc2c3c(n(c2c1)C)[C@H](CO)N(C[C@]13CCN(CC1)C(=O)c1ccncc1)C(=O)C1CCOCC1 | inactive

Compound | cytotoxicity call
Cc1ccccc1S(=O)(=O)N1C[C@@H](O)COC[C@H]2O[C@H](CC(=O)N3CCC(Cc4ccccc4)CC3)CC[C@@H]21 | active
CO[C@@]12[C@@H]3N[C@@H]3CN1C1=C(C(=O)C(N)=C(C)C1=O)[C@@H]2COC(N)=O | active
Cc1ccc(S(=O)(=O)Nc2ccc3c(c2)C(=O)N([C@H](C)CO)C[C@@H](C)[C@@H](CN(C)C(=O)C2CCCCC2)OCCCC[C@@H](C)O3)cc1 | inactive
C[C@H](CO)N1C[C@H](C)[C@H](CN(C)Cc2ccccc2)OCCCC[C@H](C)Oc2ccc(NC(=O)Nc3cccc4ccccc34)cc2C1=O | inactive
COc1ccc(S(=O)(=O)Nc2ccc3c(c2)C(=O)N([C@H](C)CO)C[C@H](C)[C@H](CN(C)C(=O)Nc2ccc(F)cc2)OCCCC[C@@H](C)O3)cc1 | inactive
COc1ccc(NC(=O)Nc2ccc3c(c2)[C@@H]2C[C@H](CC(=O)N4CCN(C)CC4)O[C@H](CO)[C@@H]2O3)cc1 | inactive
C[C@@H]1CN([C@@H](C)CO)C(=O)c2cc(NC(=O)c3ccncc3)ccc2O[C@@H]1CN(C)S(=O)(=O)c1ccc(F)cc1 | inactive
C[C@@H]1CCCCO[C@@H](CN(C)Cc2ccc3c(c2)OCO3)[C@H](C)CN([C@@H](C)CO)C(=O)c2cc(NC(=O)c3ccccc3)ccc2O1 | active
C[C@@H]1CN([C@H](C)CO)C(=O)Cc2cc(NS(=O)(=O)c3cccs3)ccc2O[C@@H]1CN(C)S(=O)(=O)c1cccs1 | inactive
C[C@H]1CCCCO[C@@H](CN(C)C(=O)Nc2ccc(C(F)(F)F)cc2)[C@@H](C)CN([C@@H](C)CO)C(=O)c2cc(NC(=O)Nc3ccc(C(F)(F)F)cc3)ccc2O1 | inactive
N[C@@H](C(=O)O)[C@@H](O)[C@H](O)[C@H](O)CO | inactive
COc1ccc(CN(C)C[C@H]2OCCCC[C@@H](C)Oc3ccc(NS(=O)(=O)c4ccc(C)cc4)cc3C(=O)N([C@@H](C)CO)C[C@@H]2C)cc1 | inactive
C[C@@H]1CCCCO[C@@H](CN(C)Cc2ccc(C(F)(F)F)cc2)[C@H](C)CN([C@@H](C)CO)C(=O)c2cc(NC(=O)C3CCCCC3)ccc2O1 | inactive
COC(=O)C1=CC(CCCO)=C[C@@H](c2ccc(CN3CCCC3)cc2)N(Cc2sc3ccccc3c2Cl)C=C1C(=O)OC | inactive
COC(=O)CCCCCCC(=O)N/N=C/[C@H](O)[C@@H](O)[C@H](O[C@@H]1O[C@H](CO)[C@H](O)[C@H](O)[C@H]1O)[C@H](O)CO | inactive
O=C(NCCC1=CCCCC1)c1sc2ccccc2c1Cl | inactive
C[C@H]1CN([C@@H](C)CO)S(=O)(=O)c2ccc(C#Cc3ccccc3)cc2O[C@@H]1CN(C)C(=O)Cc1ccccn1 | inactive
CC(C)NC(=O)N(C)C[C@H]1Oc2ccc(NC(=O)CCCN(C)C)cc2CC(=O)N([C@@H](C)CO)C[C@@H]1C | inactive
C[C@H]1CN([C@@H](C)CO)C(=O)c2cc(C#Cc3ccc(F)cc3)cnc2O[C@@H]1CN(C)Cc1ccccn1 | inactive
NC(=O)c1cc(S(=O)(=O)N2CCOCC2)ccc1F | active

Compound | cytotoxicity call
C[C@@H]1CN([C@@H](C)CO)C(=O)CCCn2cc(nn2)CO[C@@H]1CN(C)C(=O)Nc1cccc2ccccc12 | inactive
C[C@@H]1CN([C@H](C)CO)C(=O)c2cc(NS(=O)(=O)c3ccc(F)cc3)ccc2O[C@@H](C)CCCCO[C@H]1CN(C)Cc1ccc(C(F)(F)F)cc1 | inactive
C[C@H]1CN([C@@H](C)CO)C(=O)c2cccc(NC(=O)Nc3ccc4c(c3)OCO4)c2O[C@H]1CN(C)Cc1ccc(C(F)(F)F)cc1 | inactive
COc1ccc(S(=O)(=O)Nc2cccc3c2O[C@@H](CN(C)C(=O)Nc2cccc4ccccc24)[C@H](C)CN([C@H](C)CO)C3=O)cc1 | inactive
Cc1ccc(S(=O)(=O)N(C)C[C@H]2OCCCC[C@@H](C)Oc3ccc(NC(=O)C4CCCCC4)cc3C(=O)N([C@H](C)CO)C[C@@H]2C)cc1 | active
Oc1cccc(c1)/C/1=C/2\CC/C(=C(\c3cccc(c3)O)c3ccc([nH]3)/C(=C\3/C=CC(=N3)/C(=C\3/C=CC1=N3)c1cccc(c1)O)c1cccc(c1)O)N2 | inactive
COc1ccc(CN(C)C[C@@H]2OCCCC[C@H](C)Oc3ccc(NC(=O)NC(C)C)cc3C(=O)N([C@H](C)CO)C[C@@H]2C)cc1 | inactive
C[C@@H]1CCCCO[C@@H](CN(C)Cc2ccc(Cl)c(Cl)c2)[C@H](C)CN([C@H](C)CO)C(=O)c2cc(NS(=O)(=O)c3ccc(Cl)cc3)ccc2O1 | active
C[C@H]1CCCCO[C@H](CN(C)C(=O)Nc2cccc3ccccc23)[C@@H](C)CN([C@@H](C)CO)C(=O)c2cc(NC(=O)c3ccncc3)ccc2O1 | inactive
Cc1ccc2sc(C)nc2c1 | inactive
C[C@@H]1CN([C@@H](C)CO)C(=O)c2cc(NC(=O)Cc3cn(C)c4ccccc34)ccc2O[C@@H]1CN(C)CC1CCCCC1 | inactive
CC(C)(C)[S@@](=O)N1Cc2cc(C(=O)N3CCCCC3)nc(-c3cccc(-c4cccc(C#N)c4)c3)c2[C@H]1CCO | inactive
COc1ccccc1N1CCN(c2ncc(C(=O)N3CCN(c4cccc(Cl)c4)CC3)c3ccccc23)CC1 | inactive
Cc1ccc(S(=O)(=O)Nc2ccc3c(c2)C(=O)N([C@@H](C)CO)C[C@@H](C)[C@@H](CN(C)C(=O)NC(C)C)O3)cc1 | inactive
C[C@@H]1CN([C@@H](C)CO)C(=O)c2cc(NC(=O)CCN3CCOCC3)ccc2O[C@H]1CN(C)S(C)(=O)=O | inactive
COc1ccc(NC(=O)Nc2cccc3c2O[C@@H](CN(C)Cc2ccc(C(F)(F)F)cc2)[C@@H](C)CN([C@@H](C)CO)C3=O)cc1 | inactive
Cc1ccc(S(=O)(=O)Nc2ccc3c(c2)C(=O)N([C@H](C)CO)C[C@H](C)[C@H](CN(C)C(=O)Nc2ccc(F)cc2)OCCCC[C@@H](C)O3)cc1 | inactive
CCOc1cc2ncc(C#N)c(Nc3ccc(OCc4ccccn4)c(Cl)c3)c2cc1NC(=O)/C=C/[C@H]1CCCN1C | active
